The values below come from PubChem BioAssay (NCI).

Assay [1] can be described thus: NCI Yeast Anticancer Drug Screen. Data for the rad50 strain (AID 155).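 Further: 0% = growth of vehicle-only cultures of the same strain.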 The conditions noted are these: S. cerevisiae rad50 strain growth inhibition, active compounds read high. Summed up:
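Readout: growth inhibition relative to vehicle-treated cultures. Compound exposure was carried out in a genetically defined yeast strain deficient in DNA damage repair.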

Assay [2] is described as follows: NCI Yeast Anticancer Drug Screen. Data for the mec2-1 strain (AID 157). The conditions noted are these: S. cerevisiae mec2-1 strain, active compounds read high. Summed up:
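Using mec2-1 yeast: add compound, measure growth, express inhibition versus vehicle-treated cultures.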

The nature of assay [3]: NCI Yeast Anticancer Drug Screen. Data for the sgs1 mgt1 strain (AID 161).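 Further: 0% = growth of cultures given vehicle only.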 The conditions noted are these: S. cerevisiae sgs1 mgt1 strain, active compounds read high. The method, boiled down:
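Percent growth inhibition was derived by comparing compound-exposed mutant yeast with vehicle-exposed cultures. The strain carries alterations in DNA damage repair.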

Assay [4] can be described thus: NCI Yeast Anticancer Drug Screen. Data for the cln2 rad14 strain (AID 165).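 Further: 0% = growth equal to vehicle treated cultures.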 The conditions noted are these: S. cerevisiae cln2 rad14 strain, active compounds read high. The method, boiled down: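 Yeast strain cln2 rad14, bearing defects in cell cycle control and DNA repair, serves as the test system; values reflect growth inhibition compared with vehicle.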
A short description of assay [5]: NCI Yeast Anticancer Drug Screen. Data for the bub3 strain (AID 167). The conditions noted are these: S. cerevisiae bub3 mutant strain, active compounds read high. Summed up: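 Readout: yeast growth inhibition, expressed relative to vehicle-only wells. The test organism is a mutant strain from a panel with lesions in DNA repair or checkpoint genes.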
Assay [6] can be described thus: NCI Yeast Anticancer Drug Screen. Data for the mlh1 rad18 strain (AID 175). The conditions noted are these: S. cerevisiae mlh1 rad18 strain growth inhibition, active compounds read high. The method, boiled down:
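Steps: expose repair-defective yeast to compound; measure growth; express inhibition against vehicle-treated controls.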

Where [7] appears, read: at 5.0 µM (retest, dose inferred, filed as 0.5).
Where [8] appears, read: at 50.0 µM (retest, dose inferred, filed as 5.0).

About 79,000 compounds went through this panel and 15% of them were active in at least one assay; those are over-represented in the sample as a whole. A number with no mark means an inactive call. Calls of active or inactive are those of the source. No stated cut-off is given here; in the data, active means growth inhibition above about 70%; inactive means the rest.

Take `CN(C)/C(N)=N\c1nc2ccc(Cl)cc2s1`: the growth inhibition in assay [1] (setting [7]) is -13%; in assay [1] (setting [8]) it was 15%; in assay [1] (at 50.0 µM) it was 10.9%; in assay [2] (setting [7]), -4%; in assay [2] (setting [8]), -17%; in assay [2] (at 50.0 µM), 11.4%. The growth inhibition in assay [3] (setting [7]) is -17%; in assay [3] (setting [8]), 4%; in assay [3] (at 50.0 µM), 8.3%; in assay [4] (setting [7]), -20%; in assay [4] (setting [8]) it was -10%; in assay [4] (at 50.0 µM) it was 15.9%. The growth inhibition was -1% in assay [5] (setting [7]); 12% in assay [5] (setting [8]); -11.1% in assay [5] (at 50.0 µM); -3% in assay [6] (setting [7]); 48% in assay [6] (setting [8]); 9.05% in assay [6] (at 50.0 µM).
As to `CCN1/C(=C/C(C)=C/c2sc3ccccc3[n+]2CC)Sc2ccccc21`, the growth inhibition in assay [1] (setting [7]) was 98% (active); in assay [1] (setting [8]), 97% (active); in assay [1] (at 50.0 µM), 92% (active); in assay [2] (setting [7]), 97% (active); in assay [2] (setting [8]), 100% (active); in assay [2] (at 50.0 µM), 94% (active). Besides, the growth inhibition in assay [3] (setting [7]) is 98% (active); in assay [3] (setting [8]), 100% (active); in assay [3] (at 50.0 µM), 94% (active); in assay [4] (setting [7]) it was 97% (active); in assay [4] (setting [8]) it was 99% (active); in assay [4] (at 50.0 µM), 93.7% (active). Moreover, the growth inhibition in assay [5] (setting [7]) was 98% (active); in assay [5] (setting [8]), 99% (active); in assay [5] (at 50.0 µM) it was 92.8% (active); in assay [6] (setting [7]) it was 98% (active); in assay [6] (setting [8]) it was 99% (active); in assay [6] (at 50.0 µM), 92% (active).
As to `CC(=O)Oc1c2ccccc2c(C)c2c1ccc1ccccc12`, the growth inhibition in assay [1] (setting [7]) is 65%; in assay [1] (setting [8]), 93% (active); in assay [1] (at 50.0 µM), 96% (active); in assay [2] (setting [7]), 84% (active); in assay [2] (setting [8]), 92% (active); in assay [2] (at 50.0 µM) it was 95% (active). Also, the growth inhibition is 89% (active) in assay [3] (setting [7]); 93% (active) in assay [3] (setting [8]); 96% (active) in assay [3] (at 50.0 µM); 49% in assay [4] (setting [7]); 92% (active) in assay [4] (setting [8]); 94.2% (active) in assay [4] (at 50.0 µM). Further, the growth inhibition is 37% in assay [5] (setting [7]); 93% (active) in assay [5] (setting [8]); 96.7% (active) in assay [5] (at 50.0 µM); 91% (active) in assay [6] (setting [7]); 90% (active) in assay [6] (setting [8]); 91.8% (active) in assay [6] (at 50.0 µM).
With `CCCCCCC/C=C/C(=O)OC1C(OC2C(OC(CCCCCCC)CC(=O)OC(CCCCCCC)CC(=O)O)OC(C)C(O)C2O)OC(C)C(O)C1O` (configuration not stated), the growth inhibition in assay [1] (setting [7]) is -18%; in assay [1] (setting [8]), 70% (active); in assay [1] (at 50.0 µM), 91.5% (active); in assay [2] (setting [7]), -37%; in assay [2] (setting [8]), 57%; in assay [2] (at 50.0 µM), 81.8% (active). For the same compound, the growth inhibition in assay [3] (setting [7]) is -27%; in assay [3] (setting [8]) it was 62%; in assay [3] (at 50.0 µM), 92.7% (active); in assay [4] (setting [7]), -40%; in assay [4] (setting [8]), 68%; in assay [4] (at 50.0 µM) it was 90.1% (active). The growth inhibition in assay [5] (setting [7]) was -42%; in assay [5] (setting [8]), 94% (active); in assay [5] (at 50.0 µM) it was 90% (active); in assay [6] (setting [7]), -34%; in assay [6] (setting [8]), 95% (active); in assay [6] (at 50.0 µM), 89.5% (active).
Turning to `CCCCCCN(CCCCCC)P(=O)(N1CC1C)N1CC1C` (configuration not stated), the growth inhibition in assay [1] (setting [7]) is -2%; in assay [1] (setting [8]), 99% (active); in assay [1] (at 50.0 µM), -11.6%; in assay [2] (setting [7]), -5%; in assay [2] (setting [8]) it was 99% (active); in assay [2] (at 50.0 µM), 32.4%. In addition, the growth inhibition in assay [3] (setting [7]) was -3%; in assay [3] (setting [8]) it was 33%; in assay [3] (at 50.0 µM) it was 10.1%; in assay [4] (setting [7]), 3%; in assay [4] (setting [8]), 99% (active); in assay [4] (at 50.0 µM) it was -7.75%. For the same compound, the growth inhibition in assay [5] (setting [7]) is 7%; in assay [5] (setting [8]) it was 99% (active); in assay [5] (at 50.0 µM), 81.2% (active); in assay [6] (setting [7]) it was -2%; in assay [6] (setting [8]) it was 99% (active); in assay [6] (at 50.0 µM), 24.9%.
As for `O=C(COC(=O)c1ccc(O)cc1)c1ccc(-c2ccccc2)cc1`, the growth inhibition in assay [1] (setting [7]) was -16%; in assay [1] (setting [8]), -13%; in assay [1] (at 50.0 µM), 21.7%; in assay [2] (setting [7]), -4%; in assay [2] (setting [8]) it was 11%; in assay [2] (at 50.0 µM) it was 25.4%. Also, the growth inhibition was -1% in assay [3] (setting [7]); 12% in assay [3] (setting [8]); 19.9% in assay [3] (at 50.0 µM); 22% in assay [4] (setting [7]); -45% in assay [4] (setting [8]); 28.1% in assay [4] (at 50.0 µM). The growth inhibition in assay [5] (setting [7]) is 6%; in assay [5] (setting [8]), -20%; in assay [5] (at 50.0 µM), 17.6%; in assay [6] (setting [7]), -5%; in assay [6] (setting [8]), 24%; in assay [6] (at 50.0 µM) it was 19.9%.
Turning to `COC(=O)/C=C/c1cccc[n+]1[O-]`, the growth inhibition in assay [1] (setting [7]) is 3%; in assay [1] (setting [8]), -6%; in assay [1] (at 50.0 µM) it was 44.6%; in assay [2] (setting [7]) it was 3%; in assay [2] (setting [8]) it was -4%; in assay [2] (at 50.0 µM), -2.85%. The growth inhibition in assay [3] (setting [7]) is 4%; in assay [3] (setting [8]) it was -6%; in assay [3] (at 50.0 µM), 0.55%; in assay [4] (setting [7]), 4%; in assay [4] (setting [8]), -15%; in assay [4] (at 50.0 µM), 54.8%. Further, the growth inhibition in assay [5] (setting [7]) is 4%; in assay [5] (setting [8]), 0%; in assay [5] (at 50.0 µM), -4.4%; in assay [6] (setting [7]) it was -1%; in assay [6] (setting [8]), -11%; in assay [6] (at 50.0 µM), 17.8%.
On to `O=C(O)c1ccccc1N=N/C(=N\Nc1cc(S(=O)(=O)O)ccc1O)c1ccccc1`, for which the growth inhibition in assay [1] (setting [7]) was -7%; in assay [1] (setting [8]), 85% (active); in assay [1] (at 50.0 µM) it was 48.4%; in assay [2] (setting [7]), -5%; in assay [2] (setting [8]), 49%; in assay [2] (at 50.0 µM), 20.5%. Also, the growth inhibition is -3% in assay [3] (setting [7]); 95% (active) in assay [3] (setting [8]); 46.5% in assay [3] (at 50.0 µM); -3% in assay [4] (setting [7]); 47% in assay [4] (setting [8]); -32% in assay [4] (at 50.0 µM). Also, the growth inhibition in assay [5] (setting [7]) was 1%; in assay [5] (setting [8]), 97% (active); in assay [5] (at 50.0 µM), 38.8%; in assay [6] (setting [7]) it was -4%; in assay [6] (setting [8]) it was 74% (active); in assay [6] (at 50.0 µM), 44.5%.
Turning to `CCO/C=C1\C(=O)C=C(C)CC1c1ccc(OC)c(OC)c1OC` (configuration not stated), the growth inhibition was 3% in assay [1] (setting [7]); 84% (active) in assay [1] (setting [8]); 53.1% in assay [1] (at 50.0 µM); 4% in assay [2] (setting [7]); 81% (active) in assay [2] (setting [8]); 38% in assay [2] (at 50.0 µM). Also, the growth inhibition in assay [3] (setting [7]) was 7%; in assay [3] (setting [8]) it was 86% (active); in assay [3] (at 50.0 µM), 47.6%; in assay [4] (setting [7]) it was -5%; in assay [4] (setting [8]) it was 55%; in assay [4] (at 50.0 µM), 16.6%. Besides, the growth inhibition in assay [5] (setting [7]) was -8%; in assay [5] (setting [8]), 80% (active); in assay [5] (at 50.0 µM), 41.7%; in assay [6] (setting [7]), 4%; in assay [6] (setting [8]) it was 88% (active); in assay [6] (at 50.0 µM), 86.7% (active).
